Results as given in the supplement of paper PMC7411054.
Counter-ions that a name gives are not always drawn.

Experiments:
Settings in all cases: treatment time: 24 h
[1] = tested on: WPMY1-GM130-SQSTM1; experiment: lowest phenotypically active concentration; higher = less potent
Outline: (§1)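 The reporter lines, fifteen in total and built by gene editing in A549, HepG2 and WPMY1 cells, used BFP for segmentation alongside GFP and RFP/FusionRed markers. Each was treated at 0.3, 1, 3 or 9 µM for 24 h in four wells and then imaged live, with live-cell features normalised to solvent control wells. Deviation meant ≥3 of 4 wells beyond the 95th percentile of control Euclidean distances; reproducibility meant a median replicate Pearson correlation above the 95th percentile of non-replicates. Only conditions meeting both were scored as phenotypically active.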

[2] = tested on: WPMY1-TP53BP1-CLTA; experiment: as above
Outline: as §1

[3] = tested on: A549-ACTB-RAB5A; experiment: phenotypically active (imaging signature differs from DMSO and reproducible) at any of 0.3-9 uM (binary (1 = active, 0 = inactive)); higher = active
Outline: as §1

[4] = tested on: A549-CANX-COX4; experiment: as above
Outline: as §1

[5] = tested on: A549-GM130-SQSTM1; experiment: as above
Outline: as §1

[6] = tested on: A549-TP53BP1-CLTA; experiment: as above
Outline: as §1

[7] = tested on: A549-TUBA1B-RELA; experiment: as above
Outline: as §1

[8] = tested on: HepG2-ACTB-RAB5A; experiment: as above
Outline: as §1

[9] = tested on: HepG2-CANX-COX4; experiment: as above
Outline: as §1

[10] = tested on: HepG2-GM130-SQSTM1; experiment: as above
Outline: as §1

[11] = tested on: HepG2-TP53BP1-CLTA; experiment: as above
Outline: as §1

[12] = tested on: HepG2-TUBA1B-RELA; experiment: as above
Outline: as §1

[13] = tested on: WPMY1-ACTB-RAB5A; experiment: as above
Outline: as §1

[14] = tested on: WPMY1-CANX-COX4; experiment: as above
Outline: as §1

[15] = tested on: WPMY1-GM130-SQSTM1; experiment: as above
Outline: as §1

[16] = tested on: WPMY1-TP53BP1-CLTA; experiment: as above
Outline: as §1

[17] = tested on: WPMY1-TUBA1B-RELA; experiment: as above
Outline: as §1

[18] = tested on: A549-ACTB-RAB5A; experiment: lowest phenotypically active concentration; higher = less potent
Outline: as §1

[19] = tested on: A549-GM130-SQSTM1; experiment: as above
Outline: as §1

[20] = tested on: A549-TUBA1B-RELA; experiment: as above
Outline: as §1

[21] = tested on: HepG2-CANX-COX4; experiment: as above
Outline: as §1

[22] = tested on: HepG2-TUBA1B-RELA; experiment: as above
Outline: as §1

| Compound | lowest phenotypically active concentration [1] | lowest phenotypically active concentration [2] | phenotypically active [3] | phenotypically active [4] | phenotypically active [5] | phenotypically active [6] | phenotypically active [7] | phenotypically active [8] | phenotypically active [9] | phenotypically active [10] | phenotypically active [11] | phenotypically active [12] | phenotypically active [13] | phenotypically active [14] | phenotypically active [15] | phenotypically active [16] | phenotypically active [17] | lowest phenotypically active concentration [18] | lowest phenotypically active concentration [19] | lowest phenotypically active concentration [20] | lowest phenotypically active concentration [21] | lowest phenotypically active concentration [22] |
| --- | --- | --- | --- | --- | --- | --- | --- | --- | --- | --- | --- | --- | --- | --- | --- | --- | --- | --- | --- | --- | --- | --- |
| COc1ccc2c3c(c(=O)n(C)c2c1OC)C=CC(C)(C)O3 [Veprisine] | 9 µM | 9 µM | 0 (inactive) | 0 (inactive) | 0 (inactive) | 0 (inactive) | 0 (inactive) | 0 (inactive) | 0 (inactive) | 0 (inactive) | 0 (inactive) | 0 (inactive) | 0 (inactive) | 0 (inactive) | 1 (active) | 1 (active) | 0 (inactive) |  |  |  |  |  |
| COc1ccc(CCN(C)CCCC(C#N)(c2ccc(OC)c(OC)c2)C(C)C)cc1OC (stereo not given) [verapamil] |  |  | 1 (active) | 0 (inactive) | 1 (active) |  | 1 (active) | 0 (inactive) | 0 (inactive) | 0 (inactive) |  | 0 (inactive) | 0 (inactive) | 0 (inactive) | 0 (inactive) |  | 0 (inactive) | 9 µM | 9 µM | 9 µM |  |  |
| CNCC(O)c1ccc(OC(=O)C(C)(C)C)c(OC(=O)C(C)(C)C)c1 (stereo not given) [dipivefrine] | 9 µM |  | 0 (inactive) | 0 (inactive) | 0 (inactive) | 0 (inactive) | 0 (inactive) | 0 (inactive) | 0 (inactive) | 0 (inactive) | 0 (inactive) | 0 (inactive) | 0 (inactive) | 0 (inactive) | 1 (active) | 0 (inactive) | 0 (inactive) |  |  |  |  |  |
| CS(=O)(=O)c1ccc(-c2nnc(/C=C/c3nnc(-c4ccc(C#N)cc4)o3)n2-c2ccccc2Cl)nc1 |  | 9 µM | 0 (inactive) | 0 (inactive) | 0 (inactive) | 0 (inactive) | 0 (inactive) | 0 (inactive) | 0 (inactive) | 0 (inactive) | 0 (inactive) | 0 (inactive) | 0 (inactive) | 0 (inactive) | 0 (inactive) | 1 (active) | 0 (inactive) |  |  |  |  |  |
| Cc1ccc(C(=O)c2cc(O)c(O)c([N+](=O)[O-])c2)cc1 [tolcapone] |  |  |  | 0 (inactive) |  | 0 (inactive) |  | 0 (inactive) | 0 (inactive) | 0 (inactive) | 0 (inactive) | 0 (inactive) | 0 (inactive) | 0 (inactive) | 0 (inactive) | 0 (inactive) | 0 (inactive) |  |  |  |  |  |
| Nc1nc(N)nc(-c2cc(Cl)ccc2Cl)n1 [Irsogladine maleate] |  |  |  | 0 (inactive) |  | 0 (inactive) |  | 0 (inactive) | 0 (inactive) | 0 (inactive) | 0 (inactive) | 0 (inactive) | 0 (inactive) | 0 (inactive) | 0 (inactive) | 0 (inactive) | 0 (inactive) |  |  |  |  |  |
| Fc1ccc(Cl)cc1-c1nc(Nc2ccncc2)c2nccnc2n1 |  | 9 µM | 0 (inactive) | 0 (inactive) | 0 (inactive) | 0 (inactive) | 0 (inactive) | 0 (inactive) | 0 (inactive) | 0 (inactive) | 0 (inactive) | 0 (inactive) | 0 (inactive) | 0 (inactive) | 0 (inactive) | 1 (active) | 0 (inactive) |  |  |  |  |  |
| CCN(CC)CCOC(=O)C1(C2CCCCC2)CCCCC1 [dicycloverine] |  |  |  | 0 (inactive) |  | 0 (inactive) |  | 0 (inactive) | 0 (inactive) | 0 (inactive) | 0 (inactive) | 0 (inactive) | 0 (inactive) | 0 (inactive) | 0 (inactive) | 0 (inactive) | 0 (inactive) |  |  |  |  |  |
| Cc1cnc(NC(=O)C2=C(O)c3ccccc3S(=O)(=O)N2C)s1 [meloxicam] |  |  | 0 (inactive) | 0 (inactive) | 0 (inactive) |  | 0 (inactive) | 0 (inactive) | 0 (inactive) | 0 (inactive) |  | 0 (inactive) | 0 (inactive) | 0 (inactive) | 0 (inactive) |  | 0 (inactive) |  |  |  |  |  |
| CC(C)Cc1ccc(C(C)C(=O)O)cc1 (stereo not given) [ibuprofen] |  |  | 0 (inactive) | 0 (inactive) | 0 (inactive) |  | 0 (inactive) | 0 (inactive) | 0 (inactive) | 0 (inactive) |  | 0 (inactive) | 0 (inactive) | 0 (inactive) | 0 (inactive) |  | 0 (inactive) |  |  |  |  |  |
| Cc1ccc(NC(=O)c2ccc(CN3CCN(C)CC3)cc2)cc1Nc1nccc(-c2cccnc2)n1 [Imatinib mesylate] |  |  |  | 1 (active) | 1 (active) |  |  | 1 (active) | 1 (active) |  |  | 1 (active) | 1 (active) | 1 (active) | 1 (active) |  | 1 (active) |  |  |  |  |  |
| COc1cc2nc(N3CCN(C(=O)c4ccco4)CC3)nc(N)c2cc1OC [prazosin] |  |  | 0 (inactive) | 0 (inactive) | 0 (inactive) |  | 0 (inactive) | 0 (inactive) | 1 (active) | 0 (inactive) |  | 1 (active) | 0 (inactive) | 0 (inactive) | 0 (inactive) |  | 0 (inactive) |  |  |  | 9 µM | 9 µM |
| C[C@H](CS)C(=O)N1CCC[C@H]1C(=O)O [captopril] |  |  | 0 (inactive) | 0 (inactive) | 0 (inactive) |  | 0 (inactive) | 0 (inactive) | 0 (inactive) | 0 (inactive) |  | 0 (inactive) | 0 (inactive) | 0 (inactive) | 0 (inactive) |  | 0 (inactive) |  |  |  |  |  |
| C=C[C@H]1CN2CC[C@H]1C[C@H]2[C@H](O)c1ccnc2ccc(OC)cc12 [Quinine dihydrochloride] |  |  | 1 (active) | 0 (inactive) | 1 (active) |  | 0 (inactive) | 0 (inactive) | 0 (inactive) | 0 (inactive) |  | 0 (inactive) | 0 (inactive) | 0 (inactive) | 0 (inactive) |  | 0 (inactive) | 9 µM | 3 µM |  |  |  |
| C=C[C@H]1CN2CC[C@H]1C[C@@H]2[C@@H](O)c1ccnc2ccc(OC)cc12 [Quinidine hydrochloride monohydrate] |  |  | 0 (inactive) | 0 (inactive) | 0 (inactive) |  | 0 (inactive) | 0 (inactive) | 0 (inactive) | 0 (inactive) |  | 0 (inactive) | 0 (inactive) | 0 (inactive) | 0 (inactive) |  | 0 (inactive) |  |  |  |  |  |
| C[C@@H](Oc1cc(-c2cnn(C3CCNCC3)c2)cnc1N)c1c(Cl)ccc(F)c1Cl [Crizotinib] |  |  |  | 1 (active) | 1 (active) | 1 (active) |  | 1 (active) | 1 (active) |  | 1 (active) | 1 (active) | 1 (active) | 1 (active) | 1 (active) | 1 (active) | 1 (active) |  |  |  |  |  |
| CCCCCCCCCCCCc1ccc(S(=O)(=O)Nc2nncs2)cc1 |  |  |  | 0 (inactive) |  | 0 (inactive) |  | 0 (inactive) | 0 (inactive) | 0 (inactive) | 0 (inactive) | 0 (inactive) | 0 (inactive) | 0 (inactive) | 0 (inactive) | 0 (inactive) | 0 (inactive) |  |  |  |  |  |
| CC[C@@H]1C(=O)OC[C@@H]1Cc1cncn1C [Pilocarpine hydrochloride] |  |  |  | 0 (inactive) |  | 0 (inactive) |  | 0 (inactive) | 0 (inactive) | 0 (inactive) | 0 (inactive) | 0 (inactive) | 0 (inactive) | 0 (inactive) | 0 (inactive) | 0 (inactive) | 0 (inactive) |  |  |  |  |  |
| O=c1c(O)c(-c2ccc(O)c(O)c2)oc2cc(O)cc(O)c12 [Quercetin] | 9 µM |  | 0 (inactive) | 0 (inactive) | 0 (inactive) | 0 (inactive) | 0 (inactive) | 0 (inactive) | 0 (inactive) | 0 (inactive) | 0 (inactive) | 0 (inactive) | 0 (inactive) | 0 (inactive) | 1 (active) | 0 (inactive) | 0 (inactive) |  |  |  |  |  |
| CNC(=O)c1c(-c2ccc(F)cc2)oc2cc(N(CCO)S(C)(=O)=O)c(C3CC3)cc12 [nesbuvir] |  |  |  | 0 (inactive) |  | 0 (inactive) |  | 0 (inactive) | 0 (inactive) | 0 (inactive) | 0 (inactive) | 0 (inactive) | 0 (inactive) | 0 (inactive) | 0 (inactive) | 0 (inactive) | 0 (inactive) |  |  |  |  |  |
